{"source": "PubChem BioAssay (NCATS)", "note": "Results filed as inconclusive are left out. Activity calls are given as the source filed them. Calls come from the whole dose curve; as a rule, active = well fitted curve in either direction with a large enough effect (not every such curve was filed as active); inconclusive = small, poorly fitted or top-dose-only effect, or another doubt; inactive = flat fitted curve, though single readings scatter. % is set by controls: 0 for no effect and ±100 for the full control effect."}
{"experiment": "Stat Signaling Pathway (AID 446);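 note: ME-180 cervical cancer cells given 40 pM IL-6 alongside compound; SIE-controlled beta-lactamase reporter measured as 460/530 nm FRET emission ratio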", "conditions": "ME-180 SIE beta-lactamase reporter, IL-6 stimulated, 5 h; series mostly up to 17.2 µM; activity, negative = inhibition: at the top concentration", "procedure,_shortened": "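Screening format detects activators and inhibitors alike: ME-180 SIE-bla cells stimulated at 40 pM IL-6 for 5 hrs with compound, then dual-emission beta-lactamase read at 405 nm excitation.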"}
{"smiles": "N[C@H](CC(=O)O)C(=O)O", "activity, negative = inhibition": "18.6% [at 38 µM] (inactive)"}
{"smiles": "O=P(O)(O)OP(=O)(O)O", "activity, negative = inhibition": "-5.06% [at 7.69 µM] (inactive)"}
{"smiles": "CC(=O)Oc1cc(C(F)(F)F)ccc1C(=O)O", "activity, negative = inhibition": "5.53% (inactive)"}
{"smiles": "Nc1ccc(N=Nc2ccccc2)c(N)n1", "activity, negative = inhibition": "-16.4% (inactive)"}
{"smiles": "CCc1cn([C@H]2C[C@H](O)[C@@H](CO)O2)c(=O)[nH]c1=O", "activity, negative = inhibition": "-4.25% (inactive)"}
{"smiles": "O=C(O)c1ccc(OCCn2ccnc2)cc1", "activity, negative = inhibition": "6.49% (inactive)"}
{"smiles": "Cc1cccc(C)c1NC(=O)C1CCCCN1C", "note": "(stereo not drawn)", "activity, negative = inhibition": "0.849% (inactive)"}
{"smiles": "CC(=O)[C@H]1CC[C@H]2[C@@H]3C=CC4=CC(=O)CC[C@@]4(C)[C@H]3CC[C@]12C", "activity, negative = inhibition": "-4.97% (inactive)"}
{"smiles": "O=C1NCCN1c1ncc([N+](=O)[O-])s1", "activity, negative = inhibition": "-7.76% (inactive)"}
{"smiles": "CNC(=O)c1c(I)c(C(=O)NCC(=O)Nc2c(I)c(C(=O)O)c(I)c(C(=O)NCCO)c2I)c(I)c(N(C)C(C)=O)c1I", "activity, negative = inhibition": "-6.57% (inactive)"}
{"smiles": "CCSc1ccc2c(c1)N(CCCN1CCN(C)CC1)c1ccccc1S2", "activity, negative = inhibition": "-7.41% (inactive)"}
{"smiles": "CC(=O)N=c1sc(S(N)(=O)=O)nn1C", "outcome": "inactive"}
{"smiles": "CN(CCO)CC(O)Cn1cnc2c1c(=O)n(C)c(=O)n2C", "note": "(stereo not drawn) (tested in a mixture with another compound)", "activity, negative = inhibition": "9.14% (inactive)"}
{"smiles": "Cn1nnnc1SCC1=C(C(=O)O)N2C(=O)[C@@H](NC(=O)[C@H](O)c3ccccc3)[C@H]2SC1", "activity, negative = inhibition": "-3.5% (inactive)"}
{"smiles": "Cc1cc(C)c(NC(=O)C[C@H](CC(=O)O)c2cccc3ccccc23)c(C(=O)N2CCC3(CCCC3)CC2)c1", "activity, negative = inhibition": "-21.8% [at 38 µM] (inactive)"}
{"smiles": "CCCC(CCC)C(=O)OC1C[C@H]2CC[C@@H](C1)[N+]2(C)C", "note": "(stereo partly drawn)", "activity, negative = inhibition": "3.53% (inactive)"}
{"smiles": "CC1(C)S[C@@H]2[C@H](NC(=O)C3(N)CCCCC3)C(=O)N2[C@H]1C(=O)O", "activity, negative = inhibition": "-6.21% (inactive)"}
{"smiles": "CCCCC(=O)O[C@H]1CC[C@H]2[C@@H]3CCc4cc(O)ccc4[C@H]3CC[C@]12C", "activity, negative = inhibition": "-4.95% (inactive)"}
{"smiles": "O=C(O)Cc1cc(I)c(Oc2ccc(O)c(I)c2)c(I)c1", "outcome": "inactive"}
{"smiles": "Oc1ccc(/C=C/c2cc(O)cc(O)c2)cc1", "activity, negative = inhibition": "-18.1% (inactive)"}
{"smiles": "O=C(O)CCC(=O)c1ccc(-c2ccccc2)cc1", "activity, negative = inhibition": "-3.69% (inactive)"}
{"smiles": "Cc1ncc(C[n+]2csc(CCO)c2C)c(N)n1", "activity, negative = inhibition": "1.25% (inactive)"}
{"smiles": "COc1cc(S(C)=O)ccc1-c1nc2ncccc2[nH]1", "note": "(stereo not drawn)", "activity, negative = inhibition": "0.345% (inactive)"}
{"smiles": "CC(=O)Oc1cccc2c1C(=O)c1c(OC(C)=O)cc(C(=O)O)cc1C2=O", "activity, negative = inhibition": "9.11% (inactive)"}
{"smiles": "N[C@@H](Cc1cc(I)c(Oc2ccc(O)c(I)c2)c(I)c1)C(=O)O", "activity, negative = inhibition": "2.12% (inactive)"}
{"smiles": "CCCOc1cc(N)ccc1C(=O)OCCN(CC)CC", "activity, negative = inhibition": "7.68% (inactive)"}
{"smiles": "CN1CCc2c(c3ccccc3n2Cc2ccccc2)C1", "activity, negative = inhibition": "4.54% (inactive)"}
{"smiles": "Cn1cc(NC(=O)c2cc(NC(=O)c3cc(NC=O)cn3C)cn2C)cc1C(=O)NCCC(=N)N", "activity, negative = inhibition": "10.3% (inactive)"}
